Screening results deposited in PubChem by several laboratories.
SKKanGAS inh: inhibitors of SKKanGAS S. pyogenes growth in kanamycin (SK-promoter or general growth effect). BacTiter-Glo, 6 h. inhibition, % at 7.5 µM. 300,000 tested, 1.3% active;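 active = mean replicate score, as percent of positive control median, at least 50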;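 note: strain carries kanamycin resistance gene driven by streptokinase promoter and grows in 40 µg/ml kanamycin; loss of luminescence reflects streptokinase promoter inhibition or plain growth inhibition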
NLRP3 yeast inh: inhibitors of NALP3 inflammasome in yeast; Yeast reconstituted NLRP3/ASC/caspase-1, beta-gal luminescence, 24 h; 330,000 tested, 0.39% active; inhibition, % at 10 µM;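 active = inhibition of 50% or more; inactive = inhibition below 50%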
PfHsp90 set2: reduces growth (ATP signal) of yeast expressing P. falciparum Hsp90 | S. cerevisiae expressing PfHsp90, BacTiter-Glo ATP, 48 h; yeast lacking PDR1 and PDR3 efflux regulators | inhibition, % at 9.4 µM | 310,000 tested, 0.32% active | AID 504621;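 active = every replicate shows inhibition above about 80%, whatever the replicate mean, limit read from the data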
TIM10 inh: inhibits growth of TIM10 yeast strain; S. cerevisiae TIM10 strain growth, BacTiter-Glo luminescence, 24 h; inhibition, % at 10 µM; 330,000 tested, 1.4% active;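 active = inhibition of 40% or more at the single tested concentration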;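 note: wild-type TIM10 isogenic control strain grown at permissive 25 °C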
tim10-1 inh: tim10-1 yeast growth inhibition; S. cerevisiae tim10-1 ts strain growth, BacTiter-Glo, 24 h; inhibition, % at 20 µM; 330,000 tested, 2.2% active;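 active = inhibition of at least 40%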;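 note: mutant grown at 25 °C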
tim23-1 inh: tim23-1 yeast growth inhibition; S. cerevisiae tim23-1 growth, BacTiter-Glo luminescence, 24 h; inhibition, % at 20 µM; 330,000 tested, 1.3% active; AID 463212;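 active = growth inhibition of the mutant yeast at or above 50%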;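 note: temperature-sensitive mutant grown at 25 °C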
NALP3 yeast conf: NALP3 inhibition confirmation in yeast | shares compounds with NLRP3 yeast inh | yeast expressing human NALP3, luminescence | inhibition, % at 10 µM | 1,300 tested, 81% active | AID 435006; in the data active = inhibition above about 48%
Casp1 ASC ctr: counter-screen for NALP3 inhibitors: yeast caspase-1-ASC; inhibition, % at 10 µM; 1,000 tested, 66% active; shares compounds with NLRP3 yeast inh; AID 488784; yeast expressing Caspase-1-ASC, luminescence counter screen
NALP3 yeast rt: confirmation retest of NALP3 inhibitors in yeast | shares compounds with NLRP3 yeast inh | yeast expressing human NALP3, luminescence read-out | inhibition, % at 10 µM | 1,000 tested, 53% active | AID 488794
tim10-1 conf: confirmation of tim10-1 mutant yeast growth inhibitors. inhibition, % at 20 µM. shares compounds with tim10-1 inh. AID 463213. 7,400 tested, 56% active. S. cerevisiae tim10-1 ts strain growth, BacTiter-Glo, 24 h;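 active = inhibition of yeast growth at or above a set limit in either of two repeat tests at 20 µM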;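 note: tim10-1 mutant grown at permissive 25 °C to find synthetic lethal compounds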
tim10 confirm: TIM10 yeast growth inhibition, confirmed; shares compounds with TIM10 inh; S. cerevisiae tim10 strain growth, BacTiter-Glo luminescence, 24 h; inhibition, % at 10 µM; 4,600 tested, 63% active;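 active = inhibition of yeast growth at or above a set limit in either of two replicates at 10 µM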; note: this counterscreen used the strain with wild-type TIM10
tim23-1 conf: confirmation of tim23-1 mutant yeast growth inhibitors | S. cerevisiae tim23-1 growth, BacTiter-Glo luminescence, 24 h | 4,400 tested, 83% active | shares compounds with tim23-1 inh | inhibition, % at 20 µM | AID 463218;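 active = inhibition above about 39% in either of two replicate wells at 20 µM, limit read from the data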;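 note: temperature-sensitive tim23-1 mutant grown at 25 °C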
Hits are given with their value; . = inactive; / = no result shown; + = active, no number. Only some compounds are listed: those with a hit (about 4.6% of all), similar ones and a draw of the others. Cut-off read from the data, not from the text of the source, unless noted: active = inhibition above about 50%; inactive = the rest.

SMILES | SKKanGAS inh | NLRP3 yeast inh | PfHsp90 set2 | TIM10 inh | tim10-1 inh | tim23-1 inh | NALP3 yeast conf | Casp1 ASC ctr | NALP3 yeast rt | tim10 confirm | tim23-1 conf | others
Cc1ccc(OCC(=O)O/N=C(\N)c2ccccn2)cc1 | . | . | . | . | . | . | / | / | / | / | /
COc1ccc(C(=O)/C=C2/C(=O)Nc3ccccc32)c(OC)c1 | . | 68.6 | . | 68.1 | 49.9 | 70.2 | 81.5 | 76.0 | 79.8 | 66.6 | . | tim10-1 conf=58.8
O=C(C[n+]1ccccc1)N/N=C/c1cc(Br)cc(Br)c1O | 102.5 | 77.9 | . | 56.5 | . | 67.8 | 53.2 | 86.8 | 76.8 | 68.5 | 69.1
O=C(NC1=NCCS1)c1sc2ccccc2c1Cl | . | 51.5 | . | 46.1 | . | 72.8 | 62.6 | / | / | 37.1 | 80.1
CSc1ccccc1OCc1cc(C(=O)N2CCCC(C)C2)no1 (configuration not stated) | . | . | . | . | . | . | / | / | / | / | /
Cc1ccc2nc(NC(=O)Cn3nc(C)c([N+](=O)[O-])c3C)sc2c1 | . | . | . | 47.6 | . | 50.8 | . | / | / | . | 64.6
CC(=O)c1ccc(S(=O)(=O)NCCC(=O)NC2CCN(Cc3ccccc3)CC2)cc1 | / | . | . | . | . | . | / | / | / | / | /
O=C(Nc1nsc(-c2ccccc2)n1)c1cccs1 | . | 54.4 | . | . | . | 68.3 | 64.7 | . | . | / | 52.7
Cc1ccc(O)c(Cn2nnc3ccccc32)c1 | . | . | . | . | . | . | / | / | / | / | /
COc1ccc(Br)cc1/C=N/Nc1cccc(C(=O)O)c1 | . | . | . | . | . | . | / | / | / | / | /
C=CCOc1ccccc1C(=O)/C=C1/C(=O)Nc2ccccc21 | . | 59.4 | . | 79.6 | 49.8 | 88.6 | 75.3 | 53.2 | 59.1 | 63.8 | . | tim10-1 conf=+
Cc1ccc(NC(=O)C2CCCN(C(=O)NCc3ccccc3)C2)c(C)c1 (configuration not stated) | . | . | . | . | . | . | / | / | / | / | /
O=C(CCC(=O)N1CCN(c2ccccn2)CC1)c1ccc(Cl)s1 | / | . | . | . | . | . | / | / | / | / | /
CCc1ccccc1NS(=O)(=O)c1cc2c3c(c1)CCN3C(=O)CC2 | . | . | . | . | . | . | / | / | / | / | /
CC(C)(O)c1cc2ccc(C#Cc3ccsc3)cc2c(=O)o1 | / | 65.3 | . | . | . | 60.3 | 51.4 | 67.2 | 58.1 | / | .
O=C1Nc2ccccc2/C1=C/c1ccccc1F | . | 53.2 | . | 55.9 | . | 52.8 | 53.1 | . | . | 57.2 | 45.0
COc1cc(C(=O)NC(=S)N(C)Cc2ccccc2)cc(OC)c1OC | . | . | . | . | . | . | / | / | / | / | /
CCOC(=O)c1cccc(NC(=O)c2cccs2)c1 | . | 60.9 | . | 64.7 | . | 57.1 | 79.0 | 50.9 | 53.5 | 56.6 | 80.2
Cc1c2ccccc2c(C)c2c1ccc1ccccc12 | / | 65.2 | . | 83.7 | 49.7 | 76.8 | 61.9 | / | / | 88.0 | 80.0 | tim10-1 conf=46.8
CCCCCCCCn1c(=O)c(C(=O)OC)c(N)c2ccccc21 | . | 59.9 | / | . | . | 64.2 | . | / | / | / | 44.0
S=c1nc(C23CC4CC(CC(C4)C2)C3)[nH][nH]1 | . | . | . | . | . | . | / | / | / | / | /
O=C(N/N=C/c1ccco1)c1cc2ccccc2o1 | . | 64.1 | . | 41.1 | . | 65.9 | 73.8 | 63.8 | 63.0 | . | 63.8
Nc1ccc2nc(SCc3ccccc3F)sc2c1 | . | 51.8 | . | . | . | 63.1 | . | / | / | / | 43.3
CN(Cc1ccno1)C(=O)CC1C(=O)NCCN1CC(c1ccccc1)c1ccccc1 (configuration not stated) | . | . | . | . | . | . | / | / | / | / | /
COc1ccccc1N1C(=O)CC(Sc2nccc(C)n2)C1=O (configuration not stated) | . | . | . | . | . | . | / | / | / | / | /
SMILES | SKKanGAS inh | NLRP3 yeast inh | PfHsp90 set2 | TIM10 inh | tim10-1 inh | tim23-1 inh | NALP3 yeast conf | Casp1 ASC ctr | NALP3 yeast rt | tim10 confirm | tim23-1 conf | others
O=[N+]([O-])c1ccc(Nc2nc(N/N=C/c3cccc(F)c3)nc(N3CCCC3)n2)cc1 | . | . | . | . | . | . | / | / | / | / | /
CN1CCSc2ccc(C(=O)Nc3cccc(F)c3)cc21 | . | 66.7 | . | 47.1 | . | 67.9 | 82.5 | / | / | 50.9 | 70.8
CN1CCN(C(=O)CCN2C(=O)/C(=C/c3ccc(F)cc3)SC2=S)CC1 | . | . | . | . | . | . | / | / | / | / | /
COc1ccc(Br)cc1CN(C)C(=O)c1ccccc1SCC(=O)N1CCCC1 | / | / | . | / | / | / | / | / | / | / | /
NC(=S)N/N=C/c1ccc(C23CC4CC(CC(C4)C2)C3)cc1 | 100.1 | 63.6 | / | . | . | 74.9 | . | / | / | / | 68.0
CCc1noc(C)c1C(=O)Nc1sc(C(=O)N(C)C)c(C)c1C#N | . | . | . | . | . | . | / | / | / | / | /
COC(=O)c1cn(C(=O)c2ccc(C)cc2)c2ccccc12 | . | . | . | . | . | . | / | / | / | / | /
CCCCCCCn1c(=O)c(C(=O)OC)c(N)c2ccccc21 | . | 68.3 | . | . | . | 52.8 | 60.5 | 93.3 | 83.9 | / | 49.6
CC(C)(C)C1CCC(=NOC(=O)c2ccc(F)cc2)CC1 (configuration not stated) | . | 58.6 | . | 84.6 | 44.8 | 67.0 | 78.7 | 53.8 | . | 83.0 | 62.5 | tim10-1 conf=.
COc1ccccc1/C=N\NC(=O)c1ccc(COc2ccc(C)c(C)c2)o1 | . | . | . | . | . | . | / | / | / | / | /
CCOc1ccc(S(=O)(=O)NCc2ccc3c(c2)OCO3)cc1NC(C)=O | . | . | . | . | . | . | / | / | / | / | /
COC(=O)CCN(C(=O)c1cccc([N+](=O)[O-])c1)c1ccccn1 | . | . | . | . | . | . | / | / | / | / | /
O=C(Nc1c(-c2ccccc2)nc2ccccn12)c1cccs1 | . | . | / | . | . | . | / | / | / | / | /
CC(NC(=O)C1CCCN1S(=O)(=O)c1ccc2c(c1)n(C)c(=O)c(=O)n2C)c1ccccc1 (configuration not stated) | . | . | . | . | . | . | / | / | / | / | /
Cc1ccccc1C(=O)NC(=S)N(CCO)Cc1ccccc1 | . | . | . | . | . | . | / | / | / | / | /
Cc1ccc(C(C[N+](=O)[O-])c2c(-c3ccccc3O)[nH][nH]c2=O)cc1 (configuration not stated) | . | 50.8 | . | . | 43.8 | 66.1 | 50.7 | 77.4 | 58.1 | / | 56.0 | tim10-1 conf=37.5
COc1ccc2c(c1)CC/C2=N\OC(=O)c1cccc(C)c1 | . | 52.4 | . | 83.2 | 62.4 | 52.9 | . | / | / | . | 81.9 | tim10-1 conf=40.8
